Source: PubChem BioAssay AID624354 (Sanford-Burnham Center for Chemical Genomics, 2012)
Where “and” joins values, the source holds several entries; their conditions need not be identical. Identical values can stand only once. Out of some 360,000 compounds screened, about 3,800 (1.1%) were called active. Only a selection was taken, and actives are over-represented in it overall. Unmarked numbers belong to inactive results.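 The calls were made as follows: active = compounds causing at least 50% loss of cell viability in the single-dose screen, relative to plate controls; inactive = the rest.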

Assay: viability loss with TRAIL in NB7+C8 cells, primary screen, TRAIL sensitizer project, cell-based, ATPlite luminescence (AID 624354)
Conditions: at 10 µM, stronger effect = higher value

| SMILES | inhibition (viability loss, TRAIL sensitization) |
| --- | --- |
| C=Cn1ccnc1P(=S)(c1cc(N(CC)CC)ns1)c1nccn1C=C | -19.8% |
| CC1CNCCN1c1ccc(Cl)cc1 (stereo not given) | -10.4% |
| O=c1[nH]c(CN2CC=C(c3ccccc3)CC2)nc2scc(-c3cccs3)c12 | -10.4% |
| C=C(C)C1(CCCC)C(=O)NC(=S)NC1=O | 6.23% |
| CCC1(CC(C)c2ccccc2)C(=O)NC(=O)NC1=O (stereo not given) | -15.1% |
| CCC(=O)CC(c1ccc([N+](=O)[O-])cc1)c1c(O)c2ccccc2oc1=O (stereo not given) | 4.29% |
| OC(Cn1c2ccccc2c2ccccc21)C[n+]1ccccc1 (stereo not given) | -9.29% |
| O=Cc1cn(Cc2ccc(F)cc2Cl)c2ccccc12 | 17.7% |
| COc1ccccc1N1CCN(C(CNC(=O)Oc2ccccc2)c2cccnc2)CC1 (stereo not given) | -5.13% |
| C=CCN1C(=O)NC(=O)/C(=C/c2ccc(OCC(=O)Nc3ccc(C)cc3)cc2)C1=O | 6.1% |
| CCOc1ccc(-c2cc(C)[n+](CCN(CC)CC)c(-c3ccc(OCC)cc3)c2)cc1 | 64.8% (active) |
| CCC(=O)c1ccc(OCC(=O)N2CCN(CC(=O)Nc3ccc(C)cc3)CC2)cc1 | 1.16% |
| CCOC(=O)[C@]12Cc3ccccc3[C@H]1N(C1CCCCC1)C(=O)c1cc(OC)ccc12 | 79.1% (active) |
| CC(C)Nc1nc(Cl)nc(NC(C)C)n1 | -4.77% |
| CCOC(=O)[C@]12Cc3cc(OC)ccc3[C@H]1N(C(C)C)C(=O)c1ccccc12 | 39.4% |
| C[C@]12CC[C@H](O)C[C@H]1CC[C@@H]1C2CC[C@]2(C)[C@@H](C3=CC(=O)OC3)[C@@H](O)C[C@]12O (stereo not given in full) | 48.7% |
| O=C(O)C1CSC(c2cccnc2)N1 (stereo not given) | -7.34% |
| COC1C(O)C(C)OC(OC2CCC3(C=O)C(CCC4C3CCC3(C)C(C5=CC(=O)OC5)CCC43O)C2)C1O (stereo not given) | 74.4% (active) |

| SMILES | inhibition (viability loss, TRAIL sensitization) |
| --- | --- |
| CN1CCc2cc3c(cc2[C@H]1[C@@H]1OC(=O)c2c1ccc1c2OCO1)OCO3 | -20.1% |
| CNC(=O)O/N=C(\N)Cc1csc2ccc(Cl)cc12 | 70.7% (active) |
| CN(C)C(=O)Oc1cc(OC(=O)N(C)C)cc(C(O)CNC(C)(C)C)c1 (stereo not given) | -5.27% and 5.89% |
| CCN1CCN(Cc2cc(OC)c3c(c2)OCO3)CC1 | 3.55% |
| Cc1ncoc1C(=O)NCC1=C(c2cccc3ccccc23)C[C@@H]2CC[C@H]1N2Cc1ccco1 | 14.8% |
| Cc1cc2ccccn2c1C(C[N+](=O)[O-])c1c(F)cccc1Cl (stereo not given) | -0.261% |
| CCCCCCCCCCCCn1ccc(=N)cc1 | 62.5% (active) |
| C/C(=N/O)c1ccc2ccc3ccccc3c2c1 | 0.44% |
| COc1ccccc1CN1CCN(C(=O)Cc2ccccc2)CC1 | -10.1% |
| COc1cccc(-c2nc3ccc(N4CCN(C)CC4)cc3[nH]2)c1 | 86.3% (active) |
| CNC(=O)O/N=C(\N)Cc1csc2ccccc12 | -3.67% |
| CC(=O)OC1C2(CC3N4C(=O)C5(CO)SSC4(CC31O)C(=O)N5C)OC(C)C(C)(C)C2=O (stereo not given) | 84.2% (active) |
| CN1C2C=C(N(C(=O)c3ccc(Cl)cc3)c3ccccc3)CC1CC2 (stereo not given) | -8.37% |
| COc1ccc(-n2c(O)c(C(C)=Nc3ccc4c(c3)CCC4)c(=O)[nH]c2=O)cc1 | 7.82% |
| Cc1ccc(Cn2c(C)c3cnn(CC(=O)N4CCC5(CC4)OCCO5)c(=O)c3c2C)cc1 | 2.81% |
| CCC/C(=N\O)c1c[nH]c2ccccc12 | -8.01% |
| Nc1ccc(Cc2ccc(N)c(Cl)c2)cc1Cl | 2.29% |
